# Results from PubChem BioAssay (NCATS).
# Inconclusive results are not listed. Calls of active or inactive are those of the source. Calls follow the shape of the dose curve; as a rule, active = well fitted cell-killing curve with a large enough effect; inconclusive = small, poorly fitted or top-dose-only effect; inactive = flat fitted curve, though single readings scatter. Numbered stars: 1 amine (or outer) side, 2 acyl side, 3 side chain; on linkers, the order of the positions; unused ones are H or OH. Bridge positions count the residues as written; N and C are the ends. Square brackets hold non-standard residues; d marks the D form. Peptide text beside a SMILES is read from it. I, II: the chains in the order shown. Actinocin(9to1) = Cc1c2oc3c(C)ccc(C(=O)[*:1])c3nc-2c(C(=O)[*:2])c(N)c1=O; NMeV = CN[C@H](C(=O)O)C(C)C; Sar = CNCC(=O)O
# Assay: qHTS of pediatric cancer cell lines to identify multiple opportunities for drug repurposing: Confirmatory screen for SK-N-SH cells (AID 1347129);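 also: cells exposed to compound for 48 h before viability read; nearly all actives have a fitted effect of over 60% in size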;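 as to activity change, negative = cytotoxic: plate controls were DMSO for no effect and bortezomib control for full effect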
# Conditions: SK-N-SH neuroblastoma cell viability; series mostly up to 46.1 µM; activity change, negative = cytotoxic: at the top concentration
# Description: Drug repurposing or repositioning has been offered as a strategy for drug development in oncology programs. This approach has special potential for childhood cancers and other rare or orphan diseases, where the expected return on new drug development has been a disincentive to pharmaceuticals.
# In this project we exploit the poly-pharmacology of drugs to discover new indications via phenotypic screening of a panel of 19 well-characterized cell lines derived from solid tumors seen in children and adolescents. The goal is to identify approved drugs with previously unrecognized anticancer properties that has the potential to reveal new mechanisms and biological processes involved in carcinogenesis or drug resistance. We employed a titration-based paradigm (quantitative high-throughput screening or qHTS), where all compounds were tested at multiple concentrations for their effect on cell viability. Concentration-response curves (CRCs) were derived directly from the primary screen, and both potency and efficacy values were used to identify compounds with robust bioactivity profiles. We screened the NIH Chemical Genomics Center (NCGC) Pharmaceutical Collection (NPC) and Mechanism Interrogation Plate (MIPE) small molecule collections of approved and investigational compounds against these cell lines; and measured metabolically active cells after 48 hours of compound treatment as a proxy for cell viability.
# Assay Submitter: Nathalia J. Martinez, National Center for Advancing Translational Sciences, National Institutes of Health, Rockville, MD, USA; email: natalia.martinez@nih.gov
# [1] Shen, M et al. Quantitative high-throughput phenotypic screening of pediatric cancer cell lines identifies multiple opportunities for drug repurposing. Oncotarget 2017 Dec 19;9(4):4758-4772. PMID 29435139.
# The cells were obtained from University of North Carolina (UNC), Pediatric Preclinical Testing Program (PPT), and Coriell Institute (CI).
# qHTS cell viability assay:
# Cells were assayed in growth media at a density of 500-1,000 cells/well. Five microliters of cells were dispensed into 1,536-well, white, solid-bottom, TC-treated plates (Greiner Bio One) using a multidrop dispenser and incubated at 37 degrees C, 5% CO2, under a humidified atmosphere for 5 hours. Twenty-three nanoliters of compounds and controls (neutral control DMSO or positive control bortezomib at final concentration of 2.3 µM) were subsequently transferred by Kalypsys pintool. For primary screens, the MIPE collection was tested at 11-point dilutions (final concentrations range from 0.78 nM to 46 µM) and the NPC collection at 8-point dilutions (final concentrations range from 0.59 nM to 46 µM). Compounds tested in follow-up screens were assayed at 11-point dilutions. Cells were incubated for 48 hours, followed by addition of 3 µL of CellTiter-Glo (Promega). After a 15 min incubation at room temperature, samples were analyzed for luminescence intensity using a ViewLux High-throughput CCD imager equipped with clear filters.
# Potency is read from the fitted curve at half-maximal effect.
SMILES,"activity change, negative = cytotoxic",Potency
C=C1C[C@H]2[C@@H]3C=C(C)C4=CC(=O)CC[C@]4(C)[C@H]3CC[C@]2(C)[C@@]1(OC(C)=O)C(C)=O,1.07% (inactive),
COCc1c(C(C)C)nc(C(C)C)c(/C=C/[C@@H](O)C[C@@H](O)CC(=O)O)c1-c1ccc(F)cc1,,0.418 µM (active)
"Cc1c2oc3c(C)ccc(C(=O)N[C@@H]4C(=O)N[C@H](C(C)C)C(=O)N5CCC[C@H]5C(=O)N(C)CC(=O)N(C)[C@@H](C(C)C)C(=O)O[C@@H]4C)c3nc-2c(C(=O)N[C@@H]2C(=O)N[C@H](C(C)C)C(=O)N3CCC[C@H]3C(=O)N(C)CC(=O)N(C)[C@@H](C(C)C)C(=O)O[C@@H]2C)c(N)c1=O (I: T[dV]P[Sar][NMeV] / II: T[dV]P[Sar][NMeV]; ester I:1-I:C, II:1-II:C; linker I:N-II:N via Actinocin(9to1))",,0.0118 µM (active)
CC(C)(C(=O)c1cccnc1)c1cccnc1,3.01% (inactive),
C[C@H]1C[C@H]2[C@@H]3CCC4=CC(=O)C=C[C@]4(C)[C@@]3(Cl)[C@@H](O)C[C@]2(C)[C@@]1(O)C(=O)CO,5.35% (inactive),
C[C@]12C=CC(=O)C=C1CC[C@@H]1[C@@H]2[C@@H](O)C[C@@]2(C)[C@H]1CC[C@]2(O)C(=O)CO,6.26% (inactive),
CC(=O)OCC(=O)[C@@]1(O)[C@H](C)C[C@H]2[C@@H]3CCC4=CC(=O)C=C[C@]4(C)[C@@]3(F)[C@@H](O)C[C@@]21C,-6.61% (inactive),
C[n+]1c2cc(N)ccc2cc2ccc(N)cc21 (tested in a mixture with another compound),,8.33 µM (active)
CN(C)/N=N/c1nc[nH]c1C(N)=O,9.25% (inactive),
CN(C)C(=S)SC(=S)N(C)C,-0.459% (inactive),
COc1cc(C=C2CCC/C(=C\c3ccc(O)c(OC)c3)C2=O)ccc1O,,18.7 µM (active)
C[C@@H]1C[C@H]2[C@@H]3C[C@H](F)C4=CC(=O)C(Cl)=C[C@]4(C)[C@@]3(F)[C@@H](O)C[C@]2(C)[C@@]1(O)C(=O)CO,7.2% (inactive),
CC(=O)Oc1ccc(C(c2ccc(OC(C)=O)cc2)c2ccccn2)cc1,-0.247% (inactive),
CC(=O)[C@H]1CC[C@H]2[C@@H]3C[C@H](C)C4=CC(=O)CC[C@]4(C)[C@H]3[C@@H](O)C[C@]12C,-14.3% (inactive),
C[C@@H]1C[C@H]2[C@@H]3CCC4=CC(=O)C=C[C@]4(C)[C@@]3(F)[C@@H](O)C[C@]2(C)[C@H]1C(=O)CO,10.5% (inactive),
CCCCC(=O)O[C@]1(C(=O)CO)CC[C@H]2[C@@H]3CCC4=CC(=O)CC[C@]4(C)[C@H]3[C@@H](O)C[C@@]21C,6.97% (inactive),

SMILES,"activity change, negative = cytotoxic",Potency
CC1(C)O[C@@H]2C[C@H]3[C@@H]4C[C@H](F)C5=CC(=O)CC[C@]5(C)[C@H]4[C@@H](O)C[C@]3(C)[C@]2(C(=O)CO)O1,11.4% (inactive),
COc1c(C)c2c(c(O)c1C/C=C(\C)CCC(=O)O)C(=O)OC2,,18.7 µM (active)
NC(=O)CC[C@@H]1NC(=O)[C@H](Cc2ccccc2)NC(=O)[C@H](Cc2ccc(O)cc2)NC(=O)CCSSC[C@@H](C(=O)N2CCC[C@H]2C(=O)N[C@@H](CCCN=C(N)N)C(=O)NCC(N)=O)NC(=O)[C@H](CC(N)=O)NC1=O,-10.7% (inactive),
CCCCCCC[N+](CC)(CC)CCCCc1ccc(Cl)cc1,,20.9 µM (active)
Oc1ccc(O)cc1,-19.4% (inactive),
C[C@]12C=CC(=O)C=C1[C@@H](F)C[C@@H]1[C@@H]2[C@@H](O)C[C@@]2(C)[C@H]1CC[C@]2(O)C(=O)CO,-1.49% (inactive),
CC(=O)OCC(=O)[C@@]12OC(C)(C)O[C@@H]1C[C@H]1[C@@H]3C[C@H](F)C4=CC(=O)C=C[C@]4(C)[C@@]3(F)[C@@H](O)C[C@@]12C,-2.4% (inactive),
COc1cccc2c1C(=O)c1c(O)c3c(c(O)c1C2=O)C[C@@](O)(C(=O)CO)C[C@@H]3O[C@H]1C[C@H](N)[C@H](O)[C@H](C)O1,,1.32 µM (active)
CCCCC(CC)CN=C(N)NC(N)=NCCCCCCN=C(N)NC(N)=NCC(CC)CCCC (stereo unspecified),,11.8 µM (active)
CC(=O)OCC(=O)[C@@]1(O)CC[C@H]2[C@@H]3CCC4=CC(=O)C=C[C@]4(C)[C@H]3[C@@H](O)C[C@@]21C,1.54% (inactive),
CCOc1ccc2nc3cc(N)ccc3c(N)c2c1,,14.8 µM (active)
C[C@]12CCC(=O)C=C1CC[C@H]1[C@@H]3CC[C@](O)(C(=O)CO)[C@@]3(C)C[C@H](O)[C@@]12F,2.8% (inactive),
CC(=O)OCC(=O)[C@@]1(OC(C)=O)[C@@H](C)C[C@H]2[C@@H]3C[C@H](F)C4=CC(=O)C=C[C@]4(C)[C@@]3(F)[C@@H](O)C[C@@]21C,5.18% (inactive),
NC(CO)(CO)CO,5.25% (inactive),
CCC(C(=O)OCCN(CC)CC)c1ccccc1 (stereo unspecified),-0.665% (inactive),
